In all, about 33,000 sequences were measured (“E-score (-0.5 to 0.5)”: median about -0.013, highest 2% from about 0.3 on). Shown is part of a subset that was picked to be rich in the highest values.
These sequences were tested against T1, Msn1 (UniProt P22148) (assay: PBM E-score (8-mer binding enrichment) (E-score (-0.5 to 0.5)); higher = stronger / more preferred TF binding). Conditions: protein concentration: 200 nM; construct: GST-full length.
T1 sequence: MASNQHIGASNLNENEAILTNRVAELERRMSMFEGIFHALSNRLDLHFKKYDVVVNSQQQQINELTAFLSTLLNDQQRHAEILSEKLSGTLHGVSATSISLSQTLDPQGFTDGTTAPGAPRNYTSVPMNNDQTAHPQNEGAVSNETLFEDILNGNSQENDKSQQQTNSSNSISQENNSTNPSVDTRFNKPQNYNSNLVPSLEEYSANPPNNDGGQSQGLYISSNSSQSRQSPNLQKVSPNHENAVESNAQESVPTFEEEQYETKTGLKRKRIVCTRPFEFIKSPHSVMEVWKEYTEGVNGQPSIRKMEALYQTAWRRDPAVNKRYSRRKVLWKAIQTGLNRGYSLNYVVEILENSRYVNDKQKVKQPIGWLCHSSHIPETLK
Outline: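 Bound GST-tagged yeast transcription factors, applied at about 100-200 nM to double-stranded universal all-10-mer Agilent arrays, were detected with fluorescent anti-GST. Scans were normalised with masliner. A modified Wilcoxon-Mann-Whitney statistic, the E-score, was assigned to each ungapped eight-base word pooled with its reverse complement by the Universal PBM Analysis Suite.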

Sequence	PBM E-score
GAAATCTA	-0.139
GCATATGC	-0.0698
CCAGTACG	-0.0732
CTTGGGCC	-0.266
AAACTGCT	-0.222
AAGCCTCT	-0.17
CTGCGATA	0.0274
AATCTAAG	0.00698
AGAGGACC	-0.208
AGGTCTCG	-0.156
AAAAATGT	0.335
CTGTCATA	0.0936
CCTGAACG	-0.104
CTGTCCCC	0.00412
CAACGACC	-0.156
CACACCCC	-0.293
GGACAATA	0.464
ACGACACG	0.206
CCCTGCCG	-0.254
AGCGGACA	0.359
ACGATGTA	0.00548
CACAATAC	-0.0413
GAGACATC	0.265
CGGTGTCC	0.304
GAGTCCAA	-0.0901

Sequence	PBM E-score
CCACACGA	0.00165
ACAAATAT	0.404
CGGACGAG	0.0588
CAAGACAG	0.0634
GACACGGA	0.369
CCGAGACA	0.319
CGGCCCAG	-0.186
AATTTGTG	0.186
CGTACTAA	0.093
CGTGCAGC	-0.0365
AACTTGAG	-0.212
ATCGCAAC	-0.0713
CCAAAAAC	0.0933
ATTATGTC	0.367
TATGACAA	0.408
ACCTCAGA	-0.147
AACCTTCT	-0.205
AACGACAG	-0.0454
GTCGACAC	0.141
GCTCAACA	-0.0111
AGTACATG	0.266
GACATTCA	0.449
CGCGACAG	-0.00106
GCTTCTTA	-0.0464
GAAGACAA	0.36

Sequence	PBM E-score
AAGGACAC	0.449
CTTGTACA	0.311
ATGTCCAA	0.485
AGCGTGTC	0.0384
ATGTCAAA	0.323
CACAATTA	0.128
ATGGAGCG	-0.0801
AGCATGTG	-0.0619
GCGACATA	0.299
CGATGTCC	0.436
GAGATGAA	0.024
GTTGTCCA	0.381
AATTAGTC	0.272
CGAGTGCG	0.0204
GAGGACAC	0.398
GAACCGCA	0.0554
TAAGCTCA	-0.0986
AGCGACAA	0.301
GAGGATCC	-0.0362
GGACAAGA	0.458
TGTCTGAA	0.364
AACGTCAG	-0.248
GTGTCAAA	0.096
AGTGGGAC	0.118
CACAAGTC	0.0697

Sequence	PBM E-score
AGCATGCG	-0.0235
GCACATAA	-0.0366
CAGTGTCG	0.0205
AAAGGACA	0.445
TCAAATAA	0.234
AAATGTCT	0.486
CTAATGTA	0.143
AAAATTGC	0.054
ACTGGACC	-0.137
ACTATGGG	-0.169
ACGTCCTA	0.354
CCAAATGA	0.05
TAGGGAGA	-0.215
AGTCGAGA	0.0774
ACTACGCA	-0.18
AGTACTTG	0.147
CCAAGAAG	-0.0807
CGGACACG	0.338
ATCGGACG	0.00151
AATAGGAT	0.157
ACGGGCGG	-0.141
CTAGACAC	0.0417
TCACAAAA	0.119
AATATTGC	0.218
CGCGACAA	0.304

Sequence	PBM E-score
ACGGGCAG	-0.0886
AAAATCTG	0.182
CGTTACTC	-0.115
CATTTGCA	0.0736
ACTTTTGA	0.208
ACTAGGAG	-0.201
CCTGCTTC	-0.172
ACGAATCG	0.0506
GACGGCTC	-0.211
ACATACAC	0.207
GAGTACAA	0.262
ATTGTCCC	0.462
AAATCTCC	-0.234
TAGACATA	0.41
AGCCTCAC	-0.223
GCCCTTTA	-0.318
CGACATCA	0.125
CTTATCTA	0.0318
GATGTCGA	0.0163
AAAGTCCT	0.427
ACCTAACG	-0.203
CGACATGA	0.207
CCGGCTAG	-0.141
ATGTCGTC	0.191
ATTTGTAG	0.162

Sequence	PBM E-score
GGTACAAC	0.188
AAGGACCA	-0.0926
CTGTCTAA	0.111
AAAGATAA	0.14
CGTCCCAA	0.218
AAATGAAA	0.305
ACTCGTAC	-0.0875
AAACAGTA	-0.0344
AATCAAAA	0.089
GGAGACAC	0.0421
CACATGAC	-0.0252
TGCAGGAA	0.0458
CGGACCAG	-0.125
GTGTCCTA	0.468
CTACAATA	0.0926
ACACTAAC	0.119
CGTTGGAA	-0.0918
GGAATAAA	0.119
AGAAAACA	0.108
GCCGATTA	-0.0616
CGGGGGCA	-0.318
ATCGAAAT	-0.151
AGTACATC	0.131
CTTTAATA	0.193
ACATGTAG	0.244

Sequence	PBM E-score
AGTTAGAC	0.124
AACGGGTC	-0.155
GCATGTCA	0.261
GTACGACA	0.345
CAGAATAA	0.0293
ATACCATA	0.0438
CGATGTTC	-0.0457
GTTTAATA	0.315
AGTGGACC	-0.0955
CCAAAGAG	-0.0341
ACGTCTGG	0.154
CGTATCAA	0.0969
GGGACACA	0.449
ACAGTGCG	-0.181
ACTATACC	0.0929
TATGTCCA	0.465
CAAATTAA	0.0951
TGAGGACA	0.46
TCATTTAA	0.132
AATCTACA	0.058
AAAAATAG	0.189
AAAATTTG	0.16
AATGTCTA	0.454
TAAGACGA	-0.00272
AAACAAAC	0.192

Sequence	PBM E-score
GAGGAGCA	-0.184
CGCTAACC	-0.084
AAAATTCG	0.232
TAGGACTA	0.257
AACGCTAA	-0.0499
GGCGGCCA	-0.161
AAGGACAA	0.485
ATTTAATA	0.336
ATGTACAG	0.185
ACGAGGAT	-0.178
ACCAGGAA	-0.0403
CGTACGGC	-0.134
ATAAAATA	0.183
CCGGGACG	-0.0555
ATTTGGAC	0.366
AACTAGAA	0.062
CTGGGAAA	-0.203
CCCTCGAG	-0.11
CTTGGGTC	-0.123
GTCGGGTA	0.0767
AAAGATAT	0.113
GGGCCTAA	-0.0118
AAGAGGGT	-0.12
CCATTGGC	-0.0912
ATAAAATG	0.341

Sequence	PBM E-score
ACAAGACA	0.34
ACTCCCTG	-0.28
CGGACAGA	0.302
GTAAGACA	0.305
TAAGGATA	0.13
CAAAGACA	0.361
CTAGCCAA	0.00535
AATGGACT	0.19
AAGACAGA	0.216
AGCGCAGC	-0.115
GTACATTA	0.278
AGGTCTAC	-0.0162
CTCGTCCC	0.228
TACATGGA	0.193
CGCCAATC	-0.0945
ACAAAATG	0.312
CCTTTCGC	-0.146
GACAATTA	0.426
ATCCGAAC	-0.00081
GATGTCCA	0.458
TGACAAAA	0.402
GGAACCCC	-0.334
AATTTCCT	0.0244
TGGACTAA	0.183

— the supplement of paper PMC3334620
